# Results as given in ChEMBL document CHEMBL3988442, “University of Dundee, Small-Polar-MMV Screening Library” (2021).
# Out of some 69,000 compounds screened, about 950 (1.4%) showed an effect of 50% or more. The sample holds strong results, similar compounds and a random draw of the others, so the mix is not that of the screen.
# Tested on: Mycobacterium tuberculosis
# Assay: Cornell M. t heat shock assay; further: in the data most compounds retested in dose-response had high values
# Format: functional, organism-based
# Set-up: dose or concentration left out as unconfirmed
row,SMILES,Percent Effect
1,COc1c(CNCc2ccc(C(=O)N3CCCC3)cc2)c(C)nn1C.Cl,-14.26%
2,Cc1nc(Nc2cnccn2)cc(C2CN(C(C)C)C2)n1.O=CO,-9.635%
3,COC1COC2(CCN(CC3CC3)CC2)C1.O=C(O)C(F)(F)F (configuration not stated),-5.009%
4,CN(CCC(O)c1ccccc1)Cc1nc(-c2ccccc2)no1 (configuration not stated),28.98%
5,COCCN1C[C@@H]2[C@@H](OC)CCN(C(=O)Cc3ccsc3)[C@@H]2C1.O=C(O)C(F)(F)F,-5.727%
6,CNC(=O)[C@H]1CO[C@H]2CCN(c3ncc(F)cn3)C[C@H]2C1.O=C(O)C(F)(F)F,-11.38%
7,CN1CCC(c2n[nH]c3ncccc23)C1.O=CO (configuration not stated),50.56%
8,CN(C)CCN1CCC2(CC1)CN(Cc1cccnc1)C(=O)CO2.O=C(O)C(F)(F)F.O=C(O)C(F)(F)F.O=C(O)C(F)(F)F,8.81%
9,Cc1nc(CN2C(=O)CCC23CCN(Cc2ccoc2)CC3)cs1.O=C(O)C(F)(F)F.O=C(O)C(F)(F)F,-26.87%
10,CN(C)[C@@H]1CCN(C(=O)c2cccc(C#N)c2)[C@H]1Cc1cnn(C)c1.O=C(O)C(F)(F)F,5.533%
11,CC1CCN(C(=O)[C@@H]2C[C@@H]3CCN(Cc4nccs4)C[C@H]3O2)CC1.O=C(O)C(F)(F)F,11.99%
12,Cc1cc(C[C@@H]2COC[C@H]2NCc2ccc(C(C)C)cc2)on1.O=C(O)CC(O)(CC(=O)O)C(=O)O,9.353%
13,Cc1nc(CN2CCCN(C(=O)COCC3CC3)CC2)cs1,36.12%
14,Cc1cccnc1C(Cc1ccsc1)NCc1cnc(N(C)C)nc1 (configuration not stated),69.2%
15,Cc1nc(C(Cc2ccsc2)NC(=O)CCN2CCOCC2)sc1C (configuration not stated),3.097%
16,COc1cccnc1-c1ccc(F)c2c1OC(CN)C2 (configuration not stated),-14.02%
17,Cc1nccn1-c1cccc(C2CCCN2)n1.Cl (configuration not stated),-11.58%
18,CC(C)c1cc(N(C)Cc2cc(C3CC3)on2)n2nccc2n1,41.46%
19,CC(Cn1cccn1)NCc1ccc(OCc2ccncc2)cc1 (configuration not stated),-3.58%
20,OCC1CCCN1c1cc(N2CCN(c3ccccn3)CC2)ncn1 (configuration not stated),0.3449%
21,CN(CCCc1cc(-c2ccc(F)cc2)n(C)n1)CC(N)=O,51.67%

row,SMILES,Percent Effect
1,Cc1ccc2nnc(C(=O)NCC3CCCC3)nc2c1,103.3%
2,COc1cccc(-c2nc(CNCc3cccnc3)cs2)c1,-18.41%
3,CCOc1cccc(C(=O)Nc2ccn(CC)n2)c1,10.2%
4,CS(=O)(=O)NC[C@]12COC[C@H]1CN(Cc1ccc3c(c1)OCO3)C2.O=C(O)C(F)(F)F,3.977%
5,Cc1c[nH]nc1C1CCCN1Cc1ncc[nH]1.O=CO (configuration not stated),-1.504%
6,c1cncc(-c2ccc3c(c2)CCC32CCNCC2)c1,88.51%
7,COC(=O)Cn1c(=O)nc2n1C(=O)N(c1ccc(Br)cc1)C2,18.41%
8,Cc1ccc(CN(CCCn2ccnc2)Cc2cccs2)s1.O=C(O)CC(O)(CC(=O)O)C(=O)O,106%
9,CC(C)N(C)CC(=O)Nc1ccc(-n2ccc(C(N)=O)n2)cc1,4.536%
10,Cc1csc(C(Cc2ccsc2)NC(=O)Cn2cccnc2=O)n1 (configuration not stated),-16.84%
11,Cc1csc(NC(=O)c2cnc(C3CCCN(C)C3)cn2)n1 (configuration not stated),23.5%
12,c1ccc(-c2nc(CNCC3CCCN3c3cccnn3)co2)cc1 (configuration not stated),102.8%
13,Cc1ccc(N2CCC3(CCN(C(=O)c4ccnnc4)CC3)CC2)nn1.O=C(O)C(F)(F)F,-48.43%
14,O=C(NCCc1c[nH]c2ccccc12)C1(n2cnnn2)CCCCC1,102.3%
15,CCc1nnc2n1CCN(Cc1ncc(-c3ccc(Cl)cc3)o1)C2,-1.022%
16,CN1CCN(Cc2cccnc2)C(=O)C12CCN(Cc1ccco1)CC2.O=C(O)C(F)(F)F.O=C(O)C(F)(F)F.O=C(O)C(F)(F)F,5.064%
17,O=C(C1CCCO1)N1CCC2(CC1)COCCN(Cc1cccnc1)C2.O=C(O)C(F)(F)F.O=C(O)C(F)(F)F (configuration not stated),-5.406%
18,CC[C@@H]1N(Cc2ccc(C)s2)CCC[C@]12CCC(=O)N2C.O=C(O)C(F)(F)F,1.978%
19,COc1cccc(CN2CC(O)CN(C(=O)C(C)(C)C)CC2=O)c1OC (configuration not stated),90.93%
20,O=C(O)C(F)(F)F.O=C(c1ccco1)N1CCO[C@@H]2CN(CC3CC3)CC[C@@H]2C1,-6.108%
21,CCn1ccnc1CN1CCN(c2cc(C)nc(C3CCCN3)c2)CC1.Cl (configuration not stated),-8.62%

row,SMILES,Percent Effect
1,O=C(NC1CC1)[C@@H]1CCO[C@@H]2CCN(Cc3ccsc3)C[C@H]21.O=C(O)C(F)(F)F,-0.7242%
2,O=C(CCN1CCC(C(=O)c2cc(F)ccc2F)CC1)NC1CC1,-9.281%
3,COc1c[nH]c(C(=O)Nc2nc(C(C)(C)C)cs2)cc1=O,39.24%
4,CC(C1CCN(Cc2cccc(OC(F)F)c2)CC1)N1CCOCC1 (configuration not stated),1.128%
5,Cc1cc(C)c(CNC(=O)NCC2CCOC2)c(=O)[nH]1 (configuration not stated),-20.09%
6,CN(C)CCCNC(=O)c1ccc(N(C)S(C)(=O)=O)cc1Cl,4.922%
7,c1cnnc(N2CCCC2CNCc2nc3ccccc3o2)c1 (configuration not stated),103.1%
8,CCOCc1cnc2n1CCN(C(=O)c1cccc3c1OCCO3)C2C (configuration not stated),51.66%
9,COc1ccccc1[C@@H]1CN(Cc2ccncc2)C[C@H]1C(=O)O,45.83%
10,c1ccc2c(c1)OCCCC2NCc1nnc2n1CCCCC2 (configuration not stated),7.956%
11,COCC1N(C(=O)c2ccco2)[C@H]2CC[C@]1(O)CC2 (some centres not stated),16.02%
12,O=C(O)C(F)(F)F.O=C(c1ccoc1)N1CC[C@@H](N2CCOCC2)[C@@H]1Cc1ccccc1,-25.18%
13,Cn1ccnc1CN1CC[C@H]2CO[C@H](CNc3ncccn3)[C@H]2C1.O=C(O)C(F)(F)F.O=C(O)C(F)(F)F.O=C(O)C(F)(F)F,-17.85%
14,Cc1cccc(CN2Cc3nccn3CC(CN3CCOCC3)C2)c1.O=C(O)C(F)(F)F.O=C(O)C(F)(F)F (configuration not stated),-25.56%
15,CS(=O)(=O)NC[C@H]1OC[C@H]2CN(Cc3ccsc3)CC[C@H]21.O=C(O)C(F)(F)F,-31.27%
16,Cc1cnn(CC2CCCN2Cc2ncc(-c3ccc(F)cc3)o2)c1 (configuration not stated),-10.3%
17,Cn1ccnc1-c1ccc(NC[C@H]2CCc3ccccc3O2)nn1,50.1%
18,c1ccc2nc(CN3CCCC3c3noc(C4CC4)n3)ccc2c1 (configuration not stated),108.9%
19,CCC(CC)C(=O)N1CCOC2(COCCN(CC(=O)NC)C2)C1.O=C(O)C(F)(F)F (configuration not stated),-7.076%
20,COc1ccc2c(c1)CN(C)C(=O)CCN2CC(O)C(C)(C)C (configuration not stated),46.8%
